Screens (PubChem)
The sample as a whole holds a higher share of hits than the screen did.
Pf Dd2 growth = inhibitors of Plasmodium falciparum Dd2 growth; P. falciparum Dd2 growth, SYBR Green, 72 h; Potency, µM (highest dose often 28.9 µM), without a hit: at the top dose activity, negative = inhibition, hits mostly inhibitors; 120,000 tested, 4.3% active; active = well fitted inhibition curve with a large enough effect;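 note: plate controls were DMSO vehicle for no effect and reference drug for full effect; nearly all actives have a fitted effect of over 65% in size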
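Readout: SYBR Green fluorescence, 485 nm excitation, 535 nm emission, after ~16 h lysis at 37C. Before that, Dd2-infected red cells (2.5% hematocrit) grew 72 h with compound, 29 uM top final concentration.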
Active calls of the source: *; i = inactive; [ ] = dose if it differs, or a comment. Potency is the fitted concentration of half-maximal effect.

SMILES	Pf Dd2 growth
CCOc1cc(C(=O)N2CCN(c3cc(-c4cccs4)[nH]n3)CC2)cc(OCC)c1OCC	i
Cc1cccc(C(=O)N2CCC3(CC2)OCC(C(=O)NC2CC2)N3C(=O)c2cccc(C)c2)c1 (stereo not given)	-26%
CNC(=O)C1(N2CCC[C@H]2C(=O)N2CCC[C@@H]2COC)CCCCC1	-25%[44.1 µM]
CCC(C(=O)N1CCN(c2ccccc2)CC1)n1c(C)c2cnn(-c3ccccc3)c(=O)c2c1C (stereo not given)	11µM*
Cc1ccccc1OCCn1c(=N)n(C(C)C)c2ccccc21	5.6µM*
O=C(O)CCC(=O)N1Cc2ccccc2CC2(CCCN2Cc2cccnc2)C1 (stereo not given)	-7%
N#Cc1ccc(O[C@@H]2CCOC[C@H]2NC(=O)CCN2CCCC2=O)cc1	-6%
O=C(NCc1nnc2cc(-c3nc(C4CC4)no3)ccn12)c1ccoc1	-22%
Cc1ccc(-c2[nH]c3ccccc3c2SCCNC(=O)c2ccc(S(=O)(=O)N3CCOCC3)cc2)cc1	10µM*
Cn1c(CO[C@H]2CN(Cc3ccncc3F)C[C@H]2F)nc2ccccc21	18%[44.1 µM]
COc1ccc(S(=O)(=O)c2cn(Cc3ccccc3)c3cc(F)c(F)cc3c2=O)cc1	-24%
COc1ccc(C(=O)N2CCC3(CC2)OC(=O)N(Cc2cccnc2)C3(C)c2ccccc2)cn1 (stereo not given)	-1%
O=C(c1nc2sccn2c1Br)N1CCN(c2ncccn2)CC1	-4%
CCn1cc(S(=O)(=O)c2cc(C)cc(C)c2)c(=O)c2cc(F)c(N3CCCC3)cc21	i
CC(C)NC(=O)c1nc(-c2ccsc2)c2ccccn12	2%[44.1 µM]
CCOc1ccc(C(=O)Nc2onc3c2CCCC3)cc1	24%
COC[C@@H]1CN(C(=O)COc2cccc(C)c2)C[C@H]1c1ccccn1	-1%
CN1C(=O)CCC2(CNC(=O)c3ccco3)CCCC=C12 (stereo not given)	-10%
Cn1cc(-c2ccc(O)c(F)c2)c2nc(CN3CCOCC3)cn2c1=O	-16%[44.1 µM]
CC(C)(C)c1cc(C(=O)NCCc2ccc(Cl)cc2)nn2cccc12	-6%
COCCOc1ccc(C(=O)N[C@@H]2CN(C(=O)Nc3cccc(C(F)(F)F)c3)CCC[C@H]2O)cc1	i
NCCCC(=O)N1CCCC2(Cc3ccccc3CN2C(=O)Cc2cccc(Cl)c2)C1 (stereo not given)	-26%
O=C(NC1CCN(c2cc(-c3ccc(Cl)cc3)[nH]n2)C1)c1ccc2[nH]ccc2c1 (stereo not given)	i
COc1ccc(CNC(=O)c2cc(-c3ccc(Br)s3)nc3ccccc23)cc1	232%[5.79 µM]
O=C(O)c1ccc(CC2CCN(Cc3ccncc3)C2)cc1 (stereo not given)	-4%
SMILES	Pf Dd2 growth
O=C1CC(c2ccccc2)N(C(=O)CNC(=O)c2ccccn2)CCCCCCN1 (stereo not given)	-6%
O=C(Cn1c(=O)c2c(n1Cc1ccccc1)CN(Cc1ccccc1)CC2)Nc1cccc(F)c1	-9%
COc1ccccc1C(=O)N1CCC(C(=O)O)(c2ccccc2)CC1	4%
Cc1cc(NC(=O)Nc2csc3c2CCCC3)ccc1Br	13µM*
CN1C[C@@H](NC(=O)C2CCCCC2)C[C@H]1c1nc(-c2ccc(F)cc2)no1	-10%[44.1 µM]
COc1ccc(S(=O)(=O)c2c(Nc3cccc(C)c3C)sc(C(=O)c3ccccc3)c2N)cc1	10µM*
CC(=O)N1CCc2c(sc(NC(=O)CSc3ccc(F)cc3)c2-c2nc3ccccc3s2)C1	i
c1ccc(-c2ccc(CNCc3cccs3)o2)cc1	i
CCOC(=O)c1c(C)oc2nc(C)nc(NCCCN3CCN(c4ccc(F)cc4)CC3)c12	11µM*
O=C(Nc1cccn2nc(C3CCC3)nc12)c1ccccn1	-25%
O=C(Nc1ccc([C@@H](O)[C@H]2COCC(=O)N2Cc2ccc(F)cc2)cc1)C1CCC1	i
CC(=O)NC1(C)CCCN(c2ccc(Oc3ccccc3)cc2)C1 (stereo not given)	18%[44.1 µM]
CCOC(=O)c1ccc(N2C(=O)c3[nH]nc(-c4ccc(OCC)cc4)c3C2c2ccc(OC)cc2OC)cc1 (stereo not given)	7.9µM*
COC(=O)CNC(=O)N1CC[C@H]2C(=O)NCCCCCCN(Cc3ccncc3)[C@@H]2C1	17%
O=C(CCCc1ccccc1)N1CCCC1c1noc(COc2ccc(F)cc2)n1 (stereo not given)	-28%
Cc1ccc(F)cc1-c1cccc(CCOc2cnc3c(ccn3CC(=O)O)c2)c1	i
CN(C)c1ccc(NC(=O)Cn2c(SCc3ccc(F)cc3)nc3ccncc32)cc1	i
CC(=O)C1=C(c2ccc(Cl)c(Cl)c2)N(C(C)=O)n2c(nnc2-c2ccccc2)S1	35%
COc1ccc(NC(=O)c2ccc3c(c2)N(C)C2CCCCN2C3=O)cc1F (stereo not given)	-6%
